The list is not random: actives were taken first. Their share in the collection is about 4.6%.
ADAM17 inh – ADAM17 inhibitors, primary screen, biochemical, QFRET; Disintegrin and metalloproteinase domain-containing protein 17 (Homo sapiens), P78536; recombinant ADAM17, EDANS/DABCYL FRET peptide cleavage; inhibition, % at 6.95 µM; hit rate 0.83% among 370,000;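 active = inhibition above the mean of compounds lying between control limits plus 3 SD, set per campaign, cut at about 8.5% in these data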
NR3A LBD binder – binders of NR3A ligand-binding domain, primary screen, biophysical, differential scanning fluorimetry, uHTS; Glutamate receptor ionotropic, NMDA 3A (GRIN3A) ligand-binding domain; NR3A LBD differential scanning fluorimetry, Tm shift; 0% = protein alone, 100% = glycine-bound protein; Tm shift relative to glycine control, % at 25 µM; hit rate 2.5% among 340,000; AID 1259313, 2017;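 active = melting temperature shift of at least 10% of the positive control shift, at one fixed dose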
ADAM10 inh – human ADAM10 inhibitors, primary screen, biochemical, QFRET, HTS; recombinant ADAM10, EDANS/DABCYL FRET peptide cleavage, 3 h; inhibition, % at 7 µM; Disintegrin and metalloproteinase domain-containing protein 10 (Homo sapiens), O14672; hit rate 0.62% among 370,000;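 active = inhibition above a per-campaign cutoff equal to the mean of compounds falling between control-based bounds plus 3 SD, cut at about 20% in these data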
KLK7 zymogen act – proKLK7 zymogen activators, primary screen, biochemical, fluorescence intensity; Kallikrein-7 (Homo sapiens), P49862; purified proKLK7, EDANS-DABCYL substrate fluorescence; 100% is mature enzyme control, 0% vehicle; activation, % at 7 µM; hit rate 0.9% among 370,000;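 active = activation above the mean of all tested compounds plus 3 SD, computed per campaign excluding outliers beyond control limits, cut at about 13% in these data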
Target sequence (P49862 whole entry, looked up): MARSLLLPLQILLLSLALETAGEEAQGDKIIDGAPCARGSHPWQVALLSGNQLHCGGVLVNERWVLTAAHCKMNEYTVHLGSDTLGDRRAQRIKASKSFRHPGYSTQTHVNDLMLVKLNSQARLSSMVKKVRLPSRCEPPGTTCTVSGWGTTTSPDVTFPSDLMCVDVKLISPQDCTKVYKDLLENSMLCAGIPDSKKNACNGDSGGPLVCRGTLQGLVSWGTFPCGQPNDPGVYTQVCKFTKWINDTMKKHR
FAS-TE inh – FAS thioesterase domain inhibitors, primary screen, biochemical, fluorescence intensity, uHTS; Fatty acid synthase (Homo sapiens), P49327; recombinant FAS-TE, OMFH fluorogenic substrate, fluorescence endpoint; inhibition, % at 15 µM; hit rate 0.67% among 360,000; AID 602261, 2012;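 active = compounds whose normalised, plate-corrected inhibition of enzyme fluorescence in the single-dose primary screen is 50% or more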
Large screens that a line does not name were inactive.

Cc1ccc(/C=N/Nc2cc(C)nc(NCc3ccccc3)n2)cc1	none
CSc1nc(-c2ccc(Cl)cc2)c(C#N)c(=O)[nH]1	NR3A LBD binder 37.9
Cc1cnc(NC(=O)c2cc(S(=O)(=O)N(C)C)ccc2N2CCCC2)s1	none
O=C(Nc1ccc(-c2nc3cccnc3s2)cc1)c1ccc(Br)o1	NR3A LBD binder 20
Cc1nc2ccc(C(=O)Nc3cccc([N+](=O)[O-])c3)cc2s1	NR3A LBD binder 21
CC(C)=CCc1cc([C@@H]2CC(=O)c3ccc(O)c(CC=C(C)C)c3O2)ccc1O	NR3A LBD binder 11
Cc1cccc2c1-c1sc(C(=O)Nc3cccnc3)cc1CO2	NR3A LBD binder 18
CC(=O)c1cc(-c2ccccc2-c2ccccc2)c(=O)n2c1CCC2	none (no result: NR3A LBD binder, FAS-TE inh)
O=C(Nc1ccc(S(=O)(=O)N2CCOCC2)cc1)c1ccccc1	none (no result: ADAM17 inh, ADAM10 inh, KLK7 zymogen act)
O=C(Nc1ccc(OC(F)F)c(Cl)c1)Nc1ccc2c(c1)OCO2	NR3A LBD binder 35
CCOc1ccc(S(=O)(=O)Nc2cc(SCC(=O)O)c(O)c3ccccc23)cc1	none
CCOc1ccc(NC(=O)c2ccccc2NC(=O)CNC2CCCC(C)C2C)cc1 (centres undefined)	NR3A LBD binder 13
O=C(Cn1nnc2ccccc2c1=O)NCCc1ccccc1	NR3A LBD binder 18
Oc1ccc(-c2nc3c4c(ncn3n2)-c2ccccc2CC42CCCC2)cc1	NR3A LBD binder 61
O=C(Nc1ccccc1)c1ccc(NC(=O)C2CC2)cc1	NR3A LBD binder 16
C[N+]1=C2N[C@@H](c3ccccc3)CC(=O)N2/C(=C\c2ccccc2)[C@@H]1Cc1ccccc1	none (no result: NR3A LBD binder, KLK7 zymogen act, FAS-TE inh)
COc1cc(C2c3c([nH]c(=O)[nH]c3=O)Nc3ccc4ccccc4c32)cc(OC)c1OC (centres undefined)	NR3A LBD binder 30
CC(C)(C)C(=O)OC12CCCN(C1)/C(=C/c1ccc(Cl)cc1)C2 (centres undefined)	none (no result: NR3A LBD binder, FAS-TE inh)
COc1cccc(C(=O)Nc2nc(-c3ccc(S(=O)(=O)N4CCOCC4)cc3)cs2)c1	none
Cc1cc(C)nc(NS(=O)(=O)c2ccc(NC(=O)Nc3ccccc3)cc2)n1	NR3A LBD binder 19
Cc1[nH]c2ccccc2c1/C=N/Nc1cccc(C(=O)O)c1	none
O=C(/C=C/c1ccc(O)c(O)c1)c1ccccc1O	NR3A LBD binder 25
CC(C)c1c(C(=O)N/N=C/c2cccc(OCc3ccc(F)cc3)c2)nnn1-c1nonc1N	NR3A LBD binder 27
COC(=O)[C@]12C[C@H](CC(=O)NCCCN3CCCC3=O)C(=O)N(Cc3ccc(Cl)cc3Cl)C1=C[C@H](C(C)(C)C)O[C@@H]2C	none (no result: NR3A LBD binder, FAS-TE inh)
C[C@@H]1CN(c2ccc(N3CCNC[C@H]3C)cc2C#N)C[C@H](C)O1	none (no result: NR3A LBD binder, FAS-TE inh)
CCOc1ccc(/C=C2\SC(N3CCc4ccccc4C3)=NC2=O)cc1	none
C[C@@H]1CN([C@H](C)CO)C(=O)c2cc(NC(=O)Nc3ccc(F)cc3)ccc2O[C@H]1CN(C)C(=O)Nc1ccc(C(F)(F)F)cc1	none (no result: ADAM17 inh, ADAM10 inh, KLK7 zymogen act)
COc1ccc(OC)c(N(CC(=O)N2CCCC2)S(=O)(=O)c2ccccc2)c1	none
C[C@H](CO)N1C[C@H](C)[C@@H](CN(C)C(=O)Nc2ccc3c(c2)OCO3)Oc2c(NC(=O)Nc3ccc4c(c3)OCO4)cccc2C1=O	FAS-TE inh 55
Cc1ccc(-c2cc(C(F)(F)F)c(C#N)c(=O)[nH]2)cc1	none
CCOc1ccc(NS(=O)(=O)c2ccc(NS(=O)(=O)c3ccc(SC)cc3)cc2)cc1	NR3A LBD binder 28
Cc1ccnc(Nc2nc(-c3ccc(O)cc3O)cs2)c1	NR3A LBD binder 40.0
CCOC(=O)CCC(=O)Nc1ccc(S(=O)(=O)N2CCc3ccccc32)cc1	none
